Only some compounds are listed: those with a hit (about 7.5% of all), similar ones and a draw of the others.
FLuc counter = counter-screen for miR-21 project: firefly luciferase inhibitors or activators. 360,000 compounds, 6.9% hits. Potency, µM (top dose mostly 57.5 µM), without a hit: at the highest dose activity change, negative = inhibition, most hits filed as inhibitors. P08659. purified FLuc, Km substrates, luminescence inhibition;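 also: plate controls were vehicle for no effect and reference inhibitor for full effect; nearly all actives have a fitted effect of over 55% in size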
Target sequence (P08659 whole entry, looked up): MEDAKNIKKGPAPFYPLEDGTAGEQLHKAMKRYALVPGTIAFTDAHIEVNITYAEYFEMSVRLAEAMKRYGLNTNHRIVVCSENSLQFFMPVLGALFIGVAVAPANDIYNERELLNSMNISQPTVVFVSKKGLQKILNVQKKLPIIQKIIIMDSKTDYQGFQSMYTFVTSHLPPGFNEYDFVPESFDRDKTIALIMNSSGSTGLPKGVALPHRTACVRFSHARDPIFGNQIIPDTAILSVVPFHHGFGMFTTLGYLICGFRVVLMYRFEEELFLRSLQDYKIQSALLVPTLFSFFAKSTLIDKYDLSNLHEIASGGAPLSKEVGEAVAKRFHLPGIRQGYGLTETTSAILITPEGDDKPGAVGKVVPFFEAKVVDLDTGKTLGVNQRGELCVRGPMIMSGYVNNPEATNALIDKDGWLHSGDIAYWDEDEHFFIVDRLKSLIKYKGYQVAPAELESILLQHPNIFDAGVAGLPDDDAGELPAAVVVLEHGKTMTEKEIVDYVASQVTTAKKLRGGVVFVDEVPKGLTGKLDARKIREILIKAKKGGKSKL
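Purified P. pyralis luciferase, 10 nM final, with Km-level 10 uM D-luciferin and 10 uM ATP in 50 mM Tris acetate pH 7.5, 10 mM Mg acetate, 0.01% Tween-20, 0.05% BSA; 6-point qHTS titration about 60 µM downward; luminescence read.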
Rab9 promoter act = Rab9 promoter activation | Huh7 Rab9 promoter-luciferase reporter, luminescence, 24 h | Potency, µM (series often up to 9.22 µM), for the others: top-dose activation, negative = inhibition, usual class: activators | 320,000 compounds, 2.8% hits | AID 485297; also: % of control where 0% means no effect; nearly all actives have a fitted effect of over 60% in size
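Huh7 reporter line, Rab9 promoter upstream of luciferase. Compound exposure 24 h at 37 °C in reduced-serum medium with 10% FBS. Read-out: luminescence.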
ELG1 genotoxic = inducers of genotoxicity in HEK293T ELG1-luciferase cells | HEK293T ELG1-luciferase reporter, luminescence, 16 h | Potency, µM (doses to about 46 µM), for inactives: at the highest dose activity change, positive = activation, hits mostly activators | 330,000 compounds, 1.3% hits; also: % of control where 0% means no effect; nearly all actives have a fitted effect of over 60% in size
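Genotoxic stress is detected as increased luminescence from luciferase-tagged ELG1 in HEK293T cells, measured with ONE-Glo after a 16 hr treatment at 37 °C.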
NPC1 promoter act = activates the NPC1 promoter. Huh7 NPC1 promoter luciferase reporter, 24 h. AID 485313. Potency, µM (top dose mostly 9.22 µM), for the others: top-dose activation, hits mostly activators. 320,000 compounds, 2.4% hits; also: % of control where 0% means no effect; nearly all actives have a fitted effect of over 60% in size
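Compounds in DMSO were transferred onto Huh7 NPC1-luciferase reporter cells pre-incubated 2 h; after 24 h at 37 °C, Amplite reagent was dispensed and luminescence recorded 10 min later.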
SMN2 splice enh = increases expression of the SMN2 splice variant; HEK293 SMN2-luciferase splicing reporter, luminescence, 30-36 h; Potency, µM (titrated, usually from 46.1 µM), for inactives: top-dose activity change, positive = activation, most hits filed as activators; 210,000 compounds, 2.8% hits; AID 1458; also: % of control where 0% means no effect; nearly all actives have a fitted effect of over 55% in size
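HEK293 cells carry an SMN2 […]–luciferase reporter in which exon 7 inclusion puts luciferase in frame. Cells were plated 10-12 h before compound addition, then incubated 30-36 h at 37C. ONE-Glo luminescence was read; sodium butyrate at 4.5 mM final served as control.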
* marks the source's active call; other numbers are inactive results; ? = inconclusive; . = no result shown; [ ] = remark or other dose. Calls follow the shape of the dose curve; as a rule, active = well fitted curve in the direction sought with a large enough effect; inconclusive = small, poorly fitted or top-dose-only effect, or another doubt; inactive = no such curve, though single readings can be large; an effect the other way counts as inactive or inconclusive. Potency is read from the fitted curve at half-maximal effect.

SMILES	FLuc counter	Rab9 promoter act	ELG1 genotoxic	NPC1 promoter act	SMN2 splice enh
COC(=O)c1cccc(C23CC4(C2)[C@H](CN(CC2CCCCC2)[C@@H]4c2ccccc2)C3c2ccc(C(F)(F)F)cc2)c1 (stereo partly specified)	.	.	.	.	-25%
Cc1nn(C)cc1C(C)NC(=O)c1cc(COc2ccc(F)c(F)c2)on1 (stereo unspecified)	-1%	0%	0%	8%	.
Cn1c(CNC(=O)c2ccco2)nnc1SCC(=O)Nc1c(F)cc(F)cc1Br	0%	-1%	-2%	-1%	-5%
CC(C)c1ccc(OCC(=O)Nc2ccncc2)cc1	5.4µM*	0%	3%	4%	.
Cc1ccc(C2=N/C(=C/N3CCOCC3)C(=O)O2)cc1	12µM*	3.5µM*	16µM*	?	11µM*
CCOC(=O)C1CCN(C(=O)CN(C)S(=O)(=O)c2ccc3c(c2)c(=O)n(C)c(=O)n3C)CC1	0%	-1%	-2%	2%	.
COc1cccc(-c2cc(=O)c3ccccc3o2)c1N	.	2.1µM*	.	2.3µM*	11µM*
O=c1c(Cl)c(NCCO)cnn1-c1cccc(Cl)c1	-4%	15%	16%	18%	?
CC(=O)Nc1cccc(Oc2ccc([N+](=O)[O-])cc2Cl)c1	24µM*	17%	14%	0%	9%
CC(C)(C)c1ccc(C(=O)Nc2ccc(-c3nc4cc(Cl)ccc4o3)cc2)cc1	-1%	.	.	.	-12%
Cc1nn(-c2ccc(Cl)cc2)c(=O)c2ccccc12	17µM*	2.8µM*	?	4.5µM*	13µM*
N#Cc1ccccc1NC(=O)Nc1ccc(Cl)cc1	?	9%	0%	2%	-8%
O=C1c2[nH]nc(-c3ccccc3)c2C(c2ccccc2)N1c1cccc(C(F)(F)F)c1 (stereo unspecified)	0%	.	.	.	-34%
Cc1ccc(NC(=O)N2C(=O)C3(OCCO3)c3ccccc32)cc1	?	2µM*	?	3.2µM*	?
CCCc1ccc2oc(C(=O)NCCc3cnn(C)c3)c(C)c2c1	13µM*	1.8µM*	?	3.5µM*	.
Clc1ccc(-c2nc(Cc3ccccc3Cl)no2)cc1	15µM*	23%	11%	14%	0%
Cc1ccsc1C(=O)OCC(=O)NCCNC(=O)COC(=O)c1sccc1C	-1%	-1%	7%	-1%	.
Cc1ccc(Nc2nc(-c3cccnc3)nc3ccccc23)cc1	-4%	-12%	-12%	-20%	.
COc1ccc(-n2c(=O)c3ccccc3n(CC(=O)NC3CCCCC3)c2=O)cc1	-1%	-9%	2%	-3%	-2%
CC(=O)Nc1cccc(C(=O)/C=C/c2ccc(/C=C/C(=O)c3cccc(NC(C)=O)c3)cc2)c1	0%	-34%	-17%	-31%	-68%
O=C(Nc1cccc(F)c1)N1CC2(CCN(C(=O)c3cc(C(F)(F)F)cc(C(F)(F)F)c3)CC2)C1	.	.	.	.	-8%
Cc1c(C(=O)NC2=NCCS2)oc2ccccc12	3µM*	?	?	?	2.8µM*
O=C(NCc1ccc2c(c1)OCO2)C1CCN(c2nccc(C(F)(F)F)n2)CC1	-1%	-5%	2%	-5%	.
Clc1ccccc1Nc1nc(-c2ccncc2)nc2ccccc12	0%	-6%	-3%	-4%	.
COc1ccc(NCc2ccc3c(c2)OCO3)cc1Cl	?	21%	7%	17%	12%
SMILES	FLuc counter	Rab9 promoter act	ELG1 genotoxic	NPC1 promoter act	SMN2 splice enh
O=C(NC1CCCCC1)C(=S)N1CCOCC1	-2%	-2%[1.84 µM]	3%	-6%	10%
COc1ccccc1N=C1NC(=O)/C(=C/c2ccc(N(C)C)cc2)S1	1.1µM*	4%	?	-11%	.
Cc1[nH]n(-c2cccc(Cl)c2)c(=O)c1C=NCc1ccco1	1.5µM*	1.1µM*	9.2µM*	2µM*	13µM*
Oc1ccc(N=Nc2c(O)ccc3ccccc23)cc1	27µM*	11%	-1%	16%	-21%
COc1ccc(/C=C/c2c(-c3ccc(OC)cc3)oc(=O)c3cc(OC)c(OC)cc23)cc1	.	.	0%	.	.
CC#CCN1c2ccccc2[C@]23C[C@@H](C(=O)OC)N(S(=O)(=O)c4c(C)noc4C)C2=NC(C(=O)OC)=C(C(=O)OC)[C@H]13	.	.	.	.	22%[9.22 µM]
COCCn1c(C)cc(C(=O)CSc2cc(C)c3ccc(OC)cc3n2)c1C	3µM*	19%	2%	7%	.
Cc1ccc2c(c1)c1ncnc(N3CCOCC3)c1n2C	15µM*	0%	7%	-1%	-19%

Bioassay records: PubChem BioAssay, National Center for Advancing Translational Sciences (NCATS)
